Twelve compounds from PubChem BioAssay (NCI) can be followed below.

Several values for one entry are separate records, joined by “and”; a condition that tells them apart may be missing. Equal values may be shown once. This is part of a sample that, as a whole, favours compounds with a hit. Of some 83,000 tested, about 20% had one in any assay.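 Note: values are percent growth. 100 is the growth of untreated cells, values between 100 and 0 indicate rising inhibition; between -100 and 0 indicates cell death.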 Activity calls are given as the source filed them. Rule for the calls: active = growth percent below 10; inactive = the rest.

Test systems include DU-145 prostate; K-562 leukemia; MALME-3M melanoma; MDA-MB-231 breast; RXF 393 renal; SF-268 CNS; SF-295 CNS; SF-539 CNS; UACC-257 melanoma; M14 melanoma.
Common to all, as to test: NCI-60 one-dose screen, 48 h (100 = growth as untreated, 0 = no growth, -100 = all killed)
Common to all, as to details: 10 µM unless noted

With `Nc1cccnc1`, the growth was 125% (inactive) in the assay on DU-145 prostate; 105% (inactive) in the assay on K-562 leukemia; 120% (inactive) with MALME-3M melanoma; 110% (inactive) in the assay on MDA-MB-231 breast; 126% (inactive) in the assay on RXF 393 renal; 108% (inactive) with SF-268 CNS. Further, the growth with SF-295 CNS was 122% (inactive); in the assay on SF-539 CNS, 113% (inactive); in the assay with UACC-257 melanoma, 82.9% (inactive); in the assay on M14 melanoma it was 113% (inactive).
On to `[N-]=[N+]=CC(=O)CCC(=O)C=[N+]=[N-]`, for which the growth in the assay on DU-145 prostate is 127% (inactive); in the assay with K-562 leukemia it was 83.9% (inactive); with MALME-3M melanoma, 96.3% (inactive); in the assay with MDA-MB-231 breast, 103% (inactive); in the assay on RXF 393 renal, 124% (inactive); in the assay on SF-268 CNS it was 121% (inactive). The growth in the assay on SF-295 CNS is 106% (inactive); with SF-539 CNS, 88.3% (inactive); in the assay on UACC-257 melanoma, 137% (inactive); with M14 melanoma, 102% (inactive).
As for `C#Cc1cccc(Nc2nc(Cl)nc3cc(NC(=O)CF)ccc23)c1`, the growth is 98.1% (inactive) in the assay with DU-145 prostate; 28% (inactive) with K-562 leukemia; 70.5% (inactive) in the assay on MALME-3M melanoma; 64.5% (inactive) in the assay with MDA-MB-231 breast; 100% (inactive) in the assay on RXF 393 renal; 87.8% (inactive) in the assay on SF-268 CNS. For the same compound, the growth in the assay with SF-295 CNS was 71.9% (inactive); in the assay on SF-539 CNS, 89.1% (inactive); in the assay with UACC-257 melanoma, 88.7% (inactive); in the assay with M14 melanoma, 48.3% (inactive).
With `CCCCCCCCCCCCCCCCCCn1cc[n+](C)c1`, the growth was -54% (active) and -62.3% (active) in the assay with DU-145 prostate; 28.3% (inactive) and 17.9% (inactive) in the assay with K-562 leukemia; -33.7% (active) and -30.7% (active) in the assay with MALME-3M melanoma; -66.2% (active) and -80.2% (active) with MDA-MB-231 breast; -28.3% (active) and -62.1% (active) in the assay on RXF 393 renal; -45.4% (active) and -45.3% (active) with SF-268 CNS. The growth was -10.4% (active) and -21.5% (active) in the assay with SF-295 CNS; -85.2% (active) and -82.9% (active) in the assay on SF-539 CNS; -38% (active) and -47.9% (active) in the assay on UACC-257 melanoma; -62.4% (active) and -49.9% (active) with M14 melanoma.
For the compound `CCOC(=O)C1C(C=C(C)C)C1(C)C` (stereo not given), the growth in the assay on DU-145 prostate was 108% (inactive); in the assay with K-562 leukemia, 155% (inactive); with MALME-3M melanoma it was 140% (inactive); in the assay on MDA-MB-231 breast it was 106% (inactive); with RXF 393 renal it was 114% (inactive); in the assay on SF-268 CNS it was 101% (inactive). Further, the growth in the assay with SF-295 CNS was 101% (inactive); in the assay with SF-539 CNS it was 93.5% (inactive); with UACC-257 melanoma it was 106% (inactive); in the assay on M14 melanoma, 106% (inactive).
With `C=CCOC(=O)C(Br)CC` (stereo not given), the growth with DU-145 prostate is 108% (inactive); in the assay with K-562 leukemia it was 107% (inactive); with MALME-3M melanoma, 99.9% (inactive); with MDA-MB-231 breast, 93.6% (inactive); in the assay on RXF 393 renal, 118% (inactive); in the assay with SF-268 CNS it was 106% (inactive). Moreover, the growth is 109% (inactive) in the assay on SF-295 CNS, 100% (inactive) in the assay on SF-539 CNS, 104% (inactive) in the assay on UACC-257 melanoma and 109% (inactive) in the assay on M14 melanoma.
With `Oc1cc(N2CC2)c(O)cc1N1CC1`, the growth was 9.43% (active) in the assay with DU-145 prostate; 17.1% (inactive) with K-562 leukemia; -89.6% (active) in the assay on MALME-3M melanoma; 96.9% (inactive) in the assay with MDA-MB-231 breast; -78% (active) in the assay with RXF 393 renal; 7.87% (active) in the assay on SF-268 CNS. In addition, the growth in the assay with SF-295 CNS is 15.9% (inactive); in the assay with SF-539 CNS, -12% (active); in the assay with UACC-257 melanoma it was -47.1% (active); in the assay with M14 melanoma, -50.4% (active).
Turning to `C[C@@H]1C/C=C\C(=O)O[C@H](/C=C/C#C/C=C/C(C)(C)[C@@H](O)c2cccc(O)c2Br)[C@@H](C)/C=C/[C@H](C)C[C@H](OC(N)=O)C1`, the growth in the assay with DU-145 prostate was 47.6% (inactive); with K-562 leukemia, 6.76% (active); in the assay with MALME-3M melanoma, 28.4% (inactive); in the assay with MDA-MB-231 breast, 2.09% (active); with RXF 393 renal, 27.4% (inactive); with SF-268 CNS it was 40.4% (inactive). The growth with SF-295 CNS is -6.34% (active); with SF-539 CNS, 30.6% (inactive); with UACC-257 melanoma, -11.1% (active); with M14 melanoma, 0.391% (active).
For `O=S(OO)c1cc(Cl)c(O)c(Cl)c1` (stereo not given), the growth in the assay on DU-145 prostate is 113% (inactive); with K-562 leukemia, 107% (inactive); in the assay with MALME-3M melanoma, 115% (inactive); in the assay with MDA-MB-231 breast, 110% (inactive); with RXF 393 renal, 106% (inactive); in the assay on SF-268 CNS, 103% (inactive). In addition, the growth in the assay with SF-295 CNS is 94.3% (inactive); with SF-539 CNS, 95.7% (inactive); in the assay on UACC-257 melanoma, 99.6% (inactive); in the assay with M14 melanoma it was 107% (inactive).
In the case of `CCCN1C(=O)NC(=O)C(CC)(N2C(=O)c3c(F)c(F)c(F)c(F)c3C2=O)C1=O` (stereo not given), the growth with DU-145 prostate is -98.9% (active); with K-562 leukemia, -81.7% (active); with MALME-3M melanoma, -71.1% (active); with MDA-MB-231 breast, -78.7% (active); with RXF 393 renal, -95.1% (active); in the assay on SF-268 CNS, -82.5% (active). Besides, the growth with SF-295 CNS was -68.6% (active); with SF-539 CNS, -96.7% (active); in the assay on UACC-257 melanoma, -83.3% (active); in the assay on M14 melanoma, -64.7% (active).
Take `CC1(C)N(Nc2ccccc2)C(=O)C2CCCN21` (stereo not given): the growth is 16.8% (inactive) with DU-145 prostate; 8.29% (active) in the assay on K-562 leukemia; 84.2% (inactive) in the assay on MALME-3M melanoma; 89.6% (inactive) in the assay on MDA-MB-231 breast; 116% (inactive) in the assay on RXF 393 renal; 39.5% (inactive) in the assay with SF-268 CNS. Besides, the growth with SF-295 CNS is 84.5% (inactive); in the assay on SF-539 CNS, 89.3% (inactive); in the assay on UACC-257 melanoma it was 89.2% (inactive); in the assay with M14 melanoma it was 10% (active).
For `COc1ccc(/C=C(/C)[N+](=O)[O-])cc1OC`, the growth is 22.3% (inactive) and 13.5% (inactive) with DU-145 prostate; 7.3% (active) and 5.18% (active) with K-562 leukemia; -22.6% (active) and -51.7% (active) in the assay with MALME-3M melanoma; 11.3% (inactive) and 28.8% (inactive) in the assay on MDA-MB-231 breast; -91.1% (active) and -95.7% (active) in the assay on RXF 393 renal; 3.01% (active) and 44.6% (inactive) with SF-268 CNS. Besides, the growth in the assay with SF-295 CNS was 98.6% (inactive) and 104% (inactive); in the assay on SF-539 CNS, 15.1% (inactive); with UACC-257 melanoma it was -88.6% (active) and -67.5% (active); in the assay on M14 melanoma, -52.6% (active) and -61.6% (active).
